MITF act: increases MITF-driven TRPM1 promoter luciferase signal | activation, % at 12.5 µM | AID 588334 | SK-MEL-5 TRPM1-promoter luciferase, 24 h; % of positive control, neutral wells = 0 | 300,000 tested, 0.75% active;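 active means mean activation of at least 80% with every replicate also reaching 80%; inconclusive means mean reaches 80% but some replicate falls short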
Wnt act: activators of Wnt/beta-catenin signaling | Wnt/beta-catenin reporter cell assay, activator, plate reader | activation, % at 9.35 µM | 300,000 tested, 1.2% active; in the data active means activation above about 30%, passing the limit was not always enough; inconclusive means no clear call, values can overlap the other calls
esBAF inh: inhibitors of esBAF chromatin remodeling in mouse ES cells | Bmi1-luciferase knock-in reporter, 24 h; 100% = twice the neutral-well signal | reporter increase, % at 12.5 µM | 350,000 tested, 2% active; in the data active means activation above about 40%; inconclusive means no clear call, values can overlap the other calls;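 further: a rise in the Bmi1 reporter signal indicates esBAF inhibition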
Env fusion inh: blocks HIV Env-driven cell-cell fusion. 360,000 tested, 1.1% active. AID 651610. HeLa-JRFL Env/CEM21 cell fusion, luciferase. inhibition, % at 12.3 µM;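 active means mean replicate inhibition score of at least 50 and every replicate individually at or above 50; inconclusive means only one of the two criteria met; inactive means mean below 50 and not all replicates reaching 50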
miR-122 sensor: miR-122 inhibition in Huh7 cells. 340,000 tested, 0.3% active. activation (reporter increase), % at 12.5 µM. AID 602342. Huh7 miR-122 Renilla luciferase sensor, 48 h; neutral wells = 0, positive control = 100;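 active means mean replicate activation score at least 90 and every replicate individually at or above 90; inconclusive means only one of the two criteria met; inactive means neither criterion met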;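 further: higher luciferase means less miR-122 activity so hits act as miR-122 inhibitors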
Large screens that a line does not name were inactive; [ ] = dose if it differs, or a comment. Sampled rows, rich in hits. Any-hit rate of the full collection: about 3.4%.

CCOC(=O)/C(=C/c1ccc(OC(=O)c2ccncc2)cc1)C(C)=O	Wnt act 46 (no result: esBAF inh, miR-122 sensor)
CC(C)S(=O)(=O)N1CCCC(c2cc(C(=O)Nc3ccc(F)c(Cl)c3)no2)C1 (centres undefined)	Wnt act 32, esBAF inh 48 (no result: MITF act)
CC(=O)N(C)C[C@H]1Oc2ncc(-c3ccccc3F)cc2C(=O)N([C@@H](C)CO)C[C@@H]1C	none (no result: MITF act, Wnt act)
COc1cccc(NC(=O)C2Cc3ccccc3CN2C(=O)c2ccco2)c1 (centres undefined)	esBAF inh 57
NC(=O)c1c(NC(=O)c2ccco2)sc2c1CCC2	esBAF inh 103 (no result: Wnt act, Env fusion inh)
Cc1ccc(C(=O)OCC(=O)N2CCc3ccccc32)cc1	MITF act 108, esBAF inh inconclusive
O=C(CNc1ccc(Br)cc1)c1ccccc1	none (no result: MITF act, Wnt act)
CC(=O)Nc1ccc(SCc2ncc(-c3ccccc3)o2)cc1	esBAF inh 55
C/C(NC(=O)c1cccs1)=C1\C(=O)C[C@@H]2[C@H]1C2(C)C	esBAF inh 44 (no result: Env fusion inh)
O=c1c(-c2nc3ccccc3s2)cccn1Cc1ccccc1	MITF act inconclusive, esBAF inh inconclusive (no result: Wnt act)
Cc1cc(C)cc(NC(=O)COC(=O)c2cccc(S(=O)(=O)N3CCCCC3)c2)c1	Wnt act 33 (no result: Env fusion inh, miR-122 sensor)
Clc1ccc(-c2nnc(-c3cccnc3)o2)cc1	esBAF inh 47 (no result: MITF act)
O=C(c1ccccc1)c1cc2ccccc2oc1=O	none (no result: miR-122 sensor)
CC(C)NC(=O)N(C)C[C@@H]1Oc2ncc(-c3ccc(C(=O)N(C)C)cc3)cc2C(=O)N([C@H](C)CO)C[C@@H]1C	none (no result: MITF act, Wnt act)
O=C(C[C@@H]1C=C[C@@H](NC(=O)NC2CCCCC2)[C@H](CO)O1)NCc1ccccc1	none (no result: MITF act, Wnt act)
CO[C@@H]1CN(C)C(=O)c2ccc(NS(=O)(=O)c3ccccc3C)cc2OC[C@H](C)N(C)C[C@H]1C	none (no result: MITF act, Wnt act, miR-122 sensor)
CNC(=O)c1c(NC(=O)c2nc3ccccc3s2)sc2c1CCC2	MITF act inconclusive, esBAF inh 75 (no result: Wnt act, Env fusion inh)
CCOC(=O)Cc1c(C)nc2c(-c3ccc(Cl)cc3)cnn2c1C	none
Cn1c(=NN=Cc2ccccc2OCCO)sc2ccccc21	Wnt act 43, esBAF inh 56 (no result: MITF act)
Cc1cc(C)c(NC(=O)c2ccc3nccnc3c2)c(C)c1	none (no result: Env fusion inh)
COc1ccc(/C=C/c2ccc3cccc(O)c3n2)c(OC)c1OC	Wnt act 57, esBAF inh 84
CCc1cc(-c2ccc3c(c2)COc2c4ccccc4nn2-3)on1	none
CCc1nc2ccc(C(=O)N3CCN(C(=O)c4ccco4)CC3)cn2c1N(C)C(=O)COc1ccccc1	miR-122 sensor 96.7 (no result: MITF act)
CN(C)c1ncnc2c1ncn2CCn1cnc2c(N(C)C)ncnc21	none
CCOc1ccc(C(=O)C2CCN(CC(=O)Nc3ccccc3N3CCOCC3)CC2)cc1	Env fusion inh 70 (no result: Wnt act)
COc1cccc(N/N=C/c2cccc(Br)c2O)c1	Wnt act 34.6, esBAF inh 52.7
CCCCCn1c2c(c(=N)c3ccccc31)CCC2	none (no result: MITF act, esBAF inh)
Cc1ccc(/C=N/N=C/c2ccc(C)s2)s1	none (no result: Wnt act)
Cn1c(COc2ccc(F)cc2)nc2ccccc21	esBAF inh 64.5 (no result: MITF act)
Cc1ccc(C2=NN3C(C(=O)c4ccccc4)Oc4ccccc4C3C2)cc1 (centres undefined)	Wnt act 43, esBAF inh 68, miR-122 sensor 114 (no result: MITF act)
C[C@H]1CN([C@@H](C)CO)S(=O)(=O)c2ccc(-c3ccccc3)cc2O[C@H]1CN(C)Cc1ccccn1	none (no result: MITF act, Wnt act)
C[C@H]1CCCCO[C@@H](CN(C)S(=O)(=O)c2cccs2)[C@@H](C)CN([C@@H](C)CO)C(=O)c2cc(NS(=O)(=O)c3cn(C)cn3)ccc2O1	none (no result: MITF act, Wnt act)
COc1ccc(S(=O)(=O)N(C)C[C@H]2Oc3ccc(NC(=O)CCC(F)(F)F)cc3C(=O)N([C@@H](C)CO)C[C@H]2C)cc1	none (no result: MITF act, Wnt act, Env fusion inh)
CNC(=O)CSc1nc(N)c2c3c(sc2n1)CCC3	none (no result: Wnt act)
CCOc1ccc(-c2noc(-c3csc([C@@H]4C[C@H](O)[C@@H](CO)O4)n3)n2)cc1	esBAF inh 80.8 (no result: MITF act)
CC(=O)Nc1sc2c(c1C(c1ccc(Cl)cc1)N1CCOCC1)CCCC2 (centres undefined)	none (no result: Wnt act, Env fusion inh)
Cc1noc(C)c1S(=O)(=O)Nc1ccc2c(c1)C(=O)N([C@@H](C)CO)C[C@@H](C)[C@@H](CN(C)Cc1ccncc1)OCCCC[C@@H](C)O2	none (no result: MITF act, Wnt act)
Cc1ccc(/C=C(\C#N)c2nc3ccccc3[nH]2)s1	esBAF inh 98.5 (no result: Wnt act, Env fusion inh)
Cc1ccc(-c2nnc(-c3cccnc3)o2)cc1	MITF act inconclusive
COc1ccccc1C(=O)Nc1ccc2c(c1)C(=O)N(C)[C@H]1CC[C@H](CC(=O)NCc3ccc(Cl)c(Cl)c3)O[C@H]1CO2	miR-122 sensor 308[16.7 µM] (no result: MITF act, Wnt act, Env fusion inh)
COc1ccc(C[C@@H]2CCn3cc(nn3)COC[C@@H](C(C)C)NC2=O)cc1	none (no result: MITF act, Wnt act, esBAF inh, miR-122 sensor)
Cc1cccc(N/N=C/c2ccc(O)c(O)c2O)c1	none (no result: esBAF inh, miR-122 sensor)
CCc1ccc(-c2nc(CN3CCC(C(=O)NCCc4ccc(OC)c(OC)c4)CC3)c(C)o2)cc1	Env fusion inh 68 (no result: MITF act, Wnt act)
CCN1C(=O)/C(=C2\C=Cc3cc(C)ccc3N2CC)OC1=S	none (no result: Wnt act, Env fusion inh)
C[C@@H]1CN([C@H](C)CO)C(=O)Cc2cc(NS(=O)(=O)c3ccc(Cl)cc3)ccc2O[C@@H]1CN(C)Cc1ccc(Cl)c(Cl)c1	none (no result: MITF act, Wnt act)
O=C(c1ccc2ccccc2c1)N1CCN(Cc2ccccc2)CC1	esBAF inh 69
COc1ccc(C(=O)Nc2ccc(C)cn2)c(OC)c1	none (no result: Wnt act)
COc1cc(C)ccc1OCC(=O)OCC(=O)c1[nH]c(C)c(C(C)=O)c1C	none
CCOC(=O)c1c(CSc2ccccc2)n(C)c2cc(Br)c(O)c(CN(C)C)c12	Env fusion inh 67
CN(C)c1cccc(C(=O)n2cc(C(=O)c3cc(F)ccc3O)cn2)c1	esBAF inh 52 (no result: Wnt act, Env fusion inh)
CCOC(=O)c1nn(-c2ccc(C)cc2)cc1C(=O)c1ccccc1	esBAF inh 79 (no result: MITF act, Wnt act)
Cc1cc(NC(=O)c2ccc3nccnc3c2)ccc1Br	Wnt act 66 (no result: Env fusion inh)
O=C(CNc1ccc(F)cc1)c1ccccc1	Env fusion inh 106.1 (no result: esBAF inh, miR-122 sensor)
CCOc1ccc(-n2c(COc3ccc(C)cc3)nnc2SCC(N)=O)cc1	Wnt act 71.2 (no result: MITF act)
N#Cc1cc2c(nc1SCc1ccccc1)CCCC2=O	Wnt act 49.2
O=C(CSCc1c(F)cccc1F)Nc1ccccc1	esBAF inh 51 (no result: MITF act)
Cc1ncoc1C(=O)Nc1ncc([N+](=O)[O-])s1	Wnt act 37 (no result: esBAF inh, miR-122 sensor)
Cc1cc(NC(=O)c2cccc(F)c2)ncc1NC(=O)c1ccco1	Wnt act 36
Cc1ccc(NC(=O)N2CCc3ccccc3C2)cc1	MITF act inconclusive, esBAF inh 46.2 (no result: Wnt act)
CC(C)c1ccccc1NC(=O)Nc1nc(C(N)Cc2ccc(C(F)(F)F)cc2)cs1 (centres undefined)	none (no result: MITF act, miR-122 sensor)
CN1CCN(C(=O)C[C@H]2C[C@H]3c4cc(NC(=O)Nc5ccccc5)ccc4O[C@H]3[C@@H](CO)O2)CC1	none (no result: MITF act, Wnt act)
O=C(NCc1ccccc1)C1Cc2ccccc2CN1C(=O)c1ccco1 (centres undefined)	none
Cc1cc(/C=C(/C#N)c2nc3ccccc3[nH]2)c(C)n1-c1cccc([N+](=O)[O-])c1	none (no result: Wnt act, esBAF inh, Env fusion inh)
O=[N+]([O-])c1cccc(NC(=S)Nc2nc(-c3ccccc3Cl)cs2)c1	Env fusion inh 97 (no result: miR-122 sensor)
CC1CCc2c(sc(NC(=O)COC(=O)C3CCCO3)c2C#N)C1 (centres undefined)	none (no result: esBAF inh, miR-122 sensor)
Cc1ccc(-c2ccc(CO)o2)cc1N	none
CC(=O)N1[C@H](CO)[C@@H](c2ccccc2)[C@@H]1CNC(=O)CN1CCOCC1	none (no result: MITF act, Wnt act, Env fusion inh)

High-throughput results (PubChem BioAssay)
